Article PMC6919601, “Identification of Plasmodium dipeptidyl aminopeptidase allosteric inhibitors by high throughput screening” (PLoS ONE, 2019)
Hit rate of the full screen: of about 110,000 compounds, about 230 (0.21%) showed an effect of 50% or more. The full list was thinned out, with strong results kept by preference.

Target: DPAP1 (Plasmodium falciparum, UniProt Q8IIJ9)
Test: primary screen, percent inhibition; read by cleavage of a fluorogenic dipeptide substrate; higher = more effect of the substance
Parameters: species or system P. falciparum D10 trophozoite lysates; single well
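Note: 30 min substrate incubation versus DMSO and 10 µM JCP410 controls.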

DPAP1, sequence (Q8IIJ9 whole entry, looked up): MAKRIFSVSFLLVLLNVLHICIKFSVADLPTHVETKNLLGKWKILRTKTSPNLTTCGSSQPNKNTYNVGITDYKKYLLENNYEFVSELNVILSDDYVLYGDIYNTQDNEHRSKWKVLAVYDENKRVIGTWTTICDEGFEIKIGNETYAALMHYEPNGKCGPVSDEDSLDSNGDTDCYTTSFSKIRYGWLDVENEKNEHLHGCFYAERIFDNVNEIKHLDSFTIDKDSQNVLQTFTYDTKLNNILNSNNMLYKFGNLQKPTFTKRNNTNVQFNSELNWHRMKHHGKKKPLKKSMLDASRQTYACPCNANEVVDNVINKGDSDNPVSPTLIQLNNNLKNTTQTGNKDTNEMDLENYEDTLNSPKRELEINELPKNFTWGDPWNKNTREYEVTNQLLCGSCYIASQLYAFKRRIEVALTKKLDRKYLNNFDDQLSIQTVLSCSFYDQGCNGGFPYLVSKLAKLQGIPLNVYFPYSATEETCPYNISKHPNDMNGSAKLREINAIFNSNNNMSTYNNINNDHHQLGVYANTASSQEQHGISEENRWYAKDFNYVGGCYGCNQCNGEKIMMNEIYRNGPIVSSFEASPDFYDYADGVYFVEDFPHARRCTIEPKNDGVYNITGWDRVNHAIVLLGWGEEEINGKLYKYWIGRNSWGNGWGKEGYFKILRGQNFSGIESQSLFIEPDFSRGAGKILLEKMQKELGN

| SMILES | % Inhibition @ 10 uM |
| --- | --- |
| Cc1cc(C)c(C#N)c(SCc2ccccc2F)n1 | 40.7% |
| CCOC(=O)c1cc2c(=O)n3ccccc3nc2n(CCOC)/c1=N\C(=O)C(C)(C)C | -2.04% |
| O=C(NCc1ccc(F)cc1)c1noc2c1CCc1ccccc1-2 | -9.28% |
| CCCCn1c2ccc(C)cc2c2nnc(S)nc21 | 61% |
| CCC(C(=O)Nc1nc2nc(C)cc(O)n2n1)c1ccccc1 (centres unmarked) | 0.401% |
| O=C1c2cccc3cccc(c23)C(=O)N1CCN1CCN(S(=O)(=O)c2ccc(Cl)cc2)CC1 | 5.97% |
| CCc1nc(SCc2cccnc2)c(C#N)c(C(F)(F)F)c1C | 0.775% |
| N#Cc1c(C(F)(F)F)cc(-c2cccs2)nc1SCC(=O)N1CCOCC1 | 72.6% |
| N#CC1=C2SCN(Cc3ccco3)CN2C(=O)CC1c1cccc(OCc2ccccc2)c1 (centres unmarked) | 66.7% |
| O=C1C(Nc2cccc(O)c2)=C(N2CCCCC2)C(=O)c2ccccc21 | 0.162% |
| O=C(C1CCCC1)N1CCN(C(c2ccccc2)c2ccccc2)CC1 | 0.795% |
| COc1ccc(-n2c3c(c(=O)[nH]c2=O)C(NC(=O)c2ccc(F)cc2)(C(F)(F)F)C(=O)N3)cc1 (centres unmarked) | 3.57% |
| CCOC(=O)C1=C(O)/C(=C\c2ccccc2OC)N=C1C | -1.6% |
| CCN1CCN(C(=O)C2CC(c3ccc(OC)cc3)=NO2)CC1 (centres unmarked) | 1.62% |
| CCOc1ccc(C2C(C#N)=C(N)SC(N)=C2C#N)cc1OC | 57.7% |
| Cc1ccc2c(c1)c1nnc(S)nc1n2Cc1ccccc1 | 3.73% |
| CCn1c(C)cc(/C=C2/NC(=O)N(c3ccccc3)C2=O)c1C | -2.19% |
| C#CCN1C(=O)C(O)(CC(=O)c2ccc3ccccc3c2)c2ccccc21 (centres unmarked) | -20.7% |
| CCCOc1ccc(CN(C(=O)c2nc(SC)ncc2Cl)C2CCS(=O)(=O)C2)cc1 (centres unmarked) | -4.64% |
| NC(=O)c1c(NC(=O)C23CC4CC(CC(C4)C2)C3)sc2c1CCCCC2 | 52.3% |
| COc1cc(C)c2c(=O)c(Oc3ccccc3)c(C(F)(F)F)oc2c1 | -5.69% |
| CC(C)c1ccc(S(=O)(=O)Nc2ccc3oc(=O)sc3c2)cc1 | 1.13% |
| CC1=C(C(=O)OC2CCCC2)C(c2ccsc2)C2=C(O)CC(c3cccs3)CC2=N1 (centres unmarked) | 0.146% |
| COc1cc(C2CC(=O)N3CN(Cc4ccco4)CSC3=C2C#N)ccc1O (centres unmarked) | 17.5% |
| CC1CC2(C)CC(C(=O)O2)C1C(=O)O (centres unmarked) | -1.76% |

| SMILES | % Inhibition @ 10 uM |
| --- | --- |
| CC1=C(C)CC(C(=O)NCc2ccc(F)cc2)C(C(=O)O)C1 (centres unmarked) | 8.6% |
| COc1ccc2nc3sc(C(=O)NCCCN4CC(C)CC(C)C4)cc3cc2c1 (centres unmarked) | -2.44% |
| CCOc1ccc(C(=O)CCNC(CC(=O)O)C(=O)O)cc1 (centres unmarked) | 42.3% |
| Cc1cc2ccccc2n1-c1ccc(C(=O)N2CCCCCC2)s1 | 3.12% |
| O=C1CC(Sc2ccccn2)C(=O)N1c1ccc(Br)cc1 (centres unmarked) | 2.38% |
| COc1ccc(CN(Cc2ccccc2)S(=O)(=O)c2ccc(-n3cnnn3)c(C)c2)cc1 | 2.08% |
| CCCOc1ccc(C(=O)CCNC(Cc2c[nH]c3ccccc23)C(=O)O)cc1 (centres unmarked) | 81.9% |
| Cc1ccc(C)c(-n2c(CNC(=O)c3cccc(F)c3)nnc2SCC(=O)Nc2nccs2)c1 | 73.7% |
| COc1ccc(C2=NN(CCc3ccccn3)C(=O)C2)cc1 | -4.06% |
| CCOC(=O)c1noc2c1COc1ccccc1-2 | -1.51% |
| CC1=C(C)CC(C(=O)Nc2cccc(F)c2)C(C(=O)O)C1 (centres unmarked) | -2.22% |
| COc1cccc(-c2[nH]c3c(C#N)cnn3c2NCCC(C)C)c1 | 76.4% |
| COc1ccc(-c2cc(-c3ccccc3)nc3sc(C(N)=O)c(N)c23)cc1 | 76% |
| COc1ccc(C(=O)N2c3ccccc3C(C)(c3ccccc3)CC2(C)C)cc1 (centres unmarked) | -2% |
| Cc1ccc(NC(=O)C(CC(C)C)N2Cc3ccccc3C2=O)nc1 (centres unmarked) | -0.234% |
| CCc1nnc(NC(=O)CSc2nc(-c3cccs3)cc(C(F)(F)F)c2C#N)s1 | 9.42% |
| Cc1cc(/C=C2\C(=N)N3N=C(S(C)(=O)=O)SC3=NC2=O)c(C)n1-c1cccc(C(F)(F)F)c1 | 3.53% |
| Cc1ccsc1CCN1CSC2=C(C#N)C(c3ccc(Cl)cc3)CC(=O)N2C1 (centres unmarked) | 51.6% |
| C(=C\c1ccccc1)/CN1CCN(C2CCN(Cc3ccccc3)CC2)CC1 | 1.88% |
| CC(C)Oc1ccc(C(=O)CCNC(C(=O)O)C(C)C)cc1 (centres unmarked) | 59.7% |
| CCOc1cc(/C=C2/NC(=O)N(CC(=O)Nc3cccc(C)c3)C2=O)cc(Cl)c1O | 2.44% |
| CCc1c(C#N)c(N)nc(S)c1C#N | 74.5% |
| Cc1nnc(NC(=O)CSc2nnc(CNC(=O)c3cccs3)o2)s1 | -3.39% |
| CN1C(=O)c2ccccc2C(C(=O)NCCN2CCc3ccccc3C2)C1c1cn(C)c2ccccc12 (centres unmarked) | -7.27% |
| COc1ccc2nc3sc(C(=O)NCCC(C)C)cc3cc2c1 | -5.98% |

| SMILES | % Inhibition @ 10 uM |
| --- | --- |
| COc1ccc(-c2cc(-c3ccccc3)nc(N3CCOCC3)n2)cc1OC | -2.6% |
| Cn1cc(CC(=O)NCc2ccccn2)c2ccccc21 | 87.4% |
| COC(=O)C1=NNC2C(=O)N(Cc3ccccc3)C(=O)C12 (centres unmarked) | -0.13% |
| COc1ccc(-c2cc(-c3ccccc3)nc(S)c2C#N)cc1 | 43.3% |
| Cc1ccc(-c2nc3c4ccccc4nc(S)n3n2)cc1 | -7.62% |
| CC(CCCC(C)(C)O)NC(C)Cc1ccc(F)cc1 (centres unmarked) | 4.68% |
| Cc1cc(N(C)C)c(=O)n(-c2ccccc2)n1 | 5.74% |
| C=CCOc1ccc(C(=O)C2=C(O)C(=O)N(c3ccccn3)C2c2ccc(F)cc2)cc1 (centres unmarked) | 2.86% |
| CCOc1cc(C2c3c(oc4ccccc4c3=O)C(=O)N2c2nc(C)c(C(C)=O)s2)ccc1O (centres unmarked) | -0.828% |
| COCCN(Cc1ccco1)C(=O)c1cc2c(Cl)nc3ccccc3c2s1 | 3.88% |
| N#Cc1c2c(c(S)sc1=N)CCCC2 | 59.6% |
| COc1ccc(/C(O)=C/C=N/c2ccc3c(c2)OCO3)cc1 | -4.12% |
| CCOC(=O)/C=C(\C)N1N=C2c3cc(OC)ccc3CCC2C1c1ccc(OC)cc1 (centres unmarked) | -4.49% |
| O=C(NCc1ccc2c(c1)OCO2)c1cc(-c2ccccc2F)no1 | -2.07% |
| CCOC(=O)C1=C(CN2CCN(C(=O)OCC)CC2)NC(=O)NC1c1cccs1 (centres unmarked) | -3.36% |
| Cn1nc(C(=O)NCc2ccc3c(c2)OCO3)c2c1-c1ccccc1S(=O)(=O)C2 | -3.8% |
| CCCCCCc1cc2cc(-c3csc(N)n3)c(=O)oc2cc1O | 1.12% |
| Cc1ccc2nc3c(cc(C(=O)NCC4CCCO4)c(=N)n3C3CCCCC3)c(=O)n2c1 (centres unmarked) | 3.6% |
| CCCC(=O)NCCc1nc2ccccc2n1CC(C)C | 0.121% |
| COc1ccc(CNC(=O)c2cc3c(O)nc4ccc(C)cc4c3s2)cc1 | 1.72% |
| CCCN(CCC)CCNC(=O)c1cn(C)c(=O)c2cc(OC)c(OC)cc12 | -2.49% |
| COc1ccc(C2=N/C(=C\c3cccc(C(F)(F)F)c3)C(=O)O2)cc1OC | 6.11% |
| O=C(CSc1nc2ccccc2o1)N1CCN(c2nnc(-c3ccccc3)c3ccccc23)CC1 | 2.46% |
| COc1ccc(CCNC(=O)CN2C(=O)c3ccccc3C2=O)cc1 | 1.33% |
| COc1cc(NS(=O)(=O)c2ccc(N3C(=O)c4ccccc4C3=O)cc2)nc(OC)n1 | -1.96% |

| SMILES | % Inhibition @ 10 uM |
| --- | --- |
| CN1CCN(S(=O)(=O)c2ccccc2)CC1 | -0.127% |
| CCN(CC)C(=O)/C=C/c1ccc(Cl)cc1 | 3% |
| COc1ccc(S(=O)(=O)Nc2cccc(C(C)=O)c2)cc1 | -1.92% |
| CCc1cccc(C)c1NC(=O)c1cc(OC)cc(OC)c1 | 15.2% |
| CCn1c(S)nc2c(=O)oc3ccccc3c21 | 14% |
| O=C(NCC1CCCO1)c1noc2c1CSc1ccccc1-2 (centres unmarked) | 19.3% |
| Cc1ccc(OCC(=O)Nc2ccccc2)c(C)c1 | 78% |
| CCOC(=O)/C=C(\C)N1N=C2c3ccc(OC)cc3CCC2C1c1cccc(F)c1 (centres unmarked) | 73.1% |
| O=C(c1ccccc1)c1conc1C(=O)c1ccc(Br)cc1 | 4.52% |
| Cc1nc2scc(C)n2c(=O)c1S(=O)(=O)NC1CCN(Cc2ccccc2)CC1 | -3.32% |
| O=C(CCN1C(=O)C2C3C=CC(C3)C2C1=O)Nc1cccnc1 (centres unmarked) | -0.551% |
| CCOc1ccc(C(=O)CCN(C)CC(=O)O)cc1 | 89.9% |
| Cc1nc2ccccc2c2oc(C(=O)NCc3ccc(F)cc3)cc12 | 1.62% |
| CP(=O)(O)c1nc2ccccc2s1 | -2.44% |
| Cc1ccc(S(=O)(=O)Nc2nc3ccccc3nc2N2CCCCC2)cc1 | -0.969% |
| CCOc1cc(C2c3c(oc4ccccc4c3=O)C(=O)N2c2nc(C)c(C(=O)OC)s2)ccc1O (centres unmarked) | 69.6% |
| O=C(O)CCS(=O)(=O)Cc1ccccc1F | 1.27% |
| Cc1cccc(CCNC(=O)c2noc3c2COc2ccccc2-3)c1 | 75.2% |
| CCOc1ccc(C2CC(=O)N3CN(Cc4ccco4)CSC3=C2C#N)cc1 (centres unmarked) | 43.4% |
| Brc1ccc(-c2cn3nc(C4CCCCC4)sc3n2)cc1 | -2.71% |
| CC(=O)c1c(C)nc(S)c(C#N)c1-c1ccccc1 | 39.2% |
| COc1ccc(S(=O)(=O)N2CCSC2c2ccc(C)cc2)cc1 (centres unmarked) | -3.45% |
| N#CC1=C2SCN(CCc3ccccc3)CN2C(=O)CC1c1ccc(F)cc1 (centres unmarked) | 51.6% |
